Laboratory results: PubChem BioAssay (NCATS)
Inconclusive results are not listed. The source made the active and inactive calls. Calls follow the shape of the full dose curve; tested in HEK293 reporter line.

Legend:
[1] = qHTS for Inhibitors of the Functional Ribonucleoprotein Complex (vRNP) of Lassa (LASV) Arenavirus: LASV Primary Screen - GLuc reporter signal (AID 1347082); settings: LASV minigenome vRNP, Gaussia luciferase reporter; series mostly up to 57.5 µM; also: nearly all actives have a fitted effect of over 60% in size
[2] = qHTS for Inhibitors of the Functional Ribonucleoprotein Complex (vRNP) of Lassa (LASV) Arenavirus: Viability assay - alamar blue signal for LASV Primary Screen (AID 1347083); settings: cell viability, alamar blue fluorescence (LASV minigenome counter-screen); series mostly up to 57.5 µM; also: nearly all actives have a fitted effect of over 80% in size
[3] = qHTS for Inhibitors of the Functional Ribonucleoprotein Complex (vRNP) of Lymphocytic Choriomeningitis Arenaviruses (LCMV): Viability assay - alamar blue signal for LCMV Primary Screen (AID 1347085); settings: alamar blue viability counter-screen, LCMV vRNP screen cells; series mostly up to 57.5 µM; also: nearly all actives have a fitted effect of over 80% in size

Measured: Potency

CC1(C)O[C@@H]2C[C@H]3[C@@H]4CCC5=CC(=O)C=C[C@]5(C)[C@@H]4[C@@H](O)C[C@]3(C)[C@]2(C(=O)CO)O1
inactive: all assays above

Nc1cc(=O)[nH]c(N)n1
inactive: all assays above

Oc1ccccc1
inactive: all assays above

CCOc1cc(CC(=O)N[C@@H](CC(C)C)c2ccccc2N2CCCCC2)ccc1C(=O)O
inactive: all assays above

Cc1cc2cc3c(C)cc(=O)oc3c(C)c2o1
inactive: all assays above

O=C1CC(c2ccc(Cl)cc2)CC(=O)N1
inactive: all assays above

CN(C)[C@@H]1C(=O)C(C(N)=O)=C(O)[C@@]2(O)C(=O)C3=C(O)c4c(O)cccc4C[C@H]3C[C@@H]12
inactive: all assays above

CCOc1cc(OCC)c(C(=O)CCC(=O)O)cc1OCC
inactive: all assays above

COc1cccc(OC)c1C(=O)N[C@@H]1C(=O)N2[C@@H]1SC(C)(C)[C@@H]2C(=O)O
inactive: all assays above

NC(=O)n1c(O)c(C(=O)c2cccs2)c2cc(Cl)ccc21
inactive: all assays above

O=c1cc(O)c(Cl)c[nH]1
inactive: all assays above

COc1cc(C(=O)N2CCCCCCC2)cc(OC)c1OC
inactive: all assays above

Cc1cccc(C)c1NC(=O)CC12CCCN1CCC2
inactive: all assays above

CCc1cc(S(=O)(=O)O)c2cc(C(C)C)cccc1-2
inactive: all assays above
